Inconclusive results are not listed. A number with no mark means an inactive call. Calls follow the shape of the dose curve; as a rule, active = well fitted curve in the direction sought with a large enough effect; inconclusive = small, poorly fitted or top-dose-only effect, or another doubt; inactive = no such curve, though single readings can be large or run the other way.
Target: Polyunsaturated fatty acid lipoxygenase ALOX15 (Homo sapiens) (UniProt P16050)
Test: Counterscreen qHTS for inhibitors of human arachidonate 12S-lipoxygenase (ALOX12): ALOX15 Assay; also: 0% is about no effect
Conditions: purified ALOX15 enzyme activity; series mostly up to 110 µM; activity change, negative = inhibition: at the top concentration
In short: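 Xylenol orange–ferric complex formation, read as the 573 nm to 405 nm absorbance ratio, tracks product from 50 uM arachidonic acid turned over for 30 min at RT. Enzyme is 40 nM ALOX15, pH 7.5 HEPES buffer, compound-preincubated 15 min.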

Sequence of Polyunsaturated fatty acid lipoxygenase ALOX15 (Homo sapiens) (P16050 whole entry, looked up): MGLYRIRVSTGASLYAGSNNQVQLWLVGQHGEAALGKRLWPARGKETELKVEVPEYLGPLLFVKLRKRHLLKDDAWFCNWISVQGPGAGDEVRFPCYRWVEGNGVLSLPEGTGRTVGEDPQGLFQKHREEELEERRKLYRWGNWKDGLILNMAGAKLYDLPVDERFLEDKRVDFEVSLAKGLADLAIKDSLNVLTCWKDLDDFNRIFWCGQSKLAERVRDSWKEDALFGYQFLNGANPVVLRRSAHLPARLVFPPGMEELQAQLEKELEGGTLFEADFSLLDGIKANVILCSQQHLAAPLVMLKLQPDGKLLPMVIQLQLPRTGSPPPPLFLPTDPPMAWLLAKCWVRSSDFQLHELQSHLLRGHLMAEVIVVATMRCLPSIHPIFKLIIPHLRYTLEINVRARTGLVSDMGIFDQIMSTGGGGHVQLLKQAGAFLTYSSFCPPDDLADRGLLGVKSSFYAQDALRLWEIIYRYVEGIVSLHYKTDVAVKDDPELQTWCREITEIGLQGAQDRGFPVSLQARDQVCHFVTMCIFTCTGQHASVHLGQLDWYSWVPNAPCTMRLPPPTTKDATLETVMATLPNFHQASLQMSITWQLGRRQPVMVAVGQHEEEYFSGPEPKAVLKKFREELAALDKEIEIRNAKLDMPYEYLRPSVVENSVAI

SMILES	activity change, negative = inhibition
O=C(NCc1ccc(Cl)nc1)c1cnn2c1CN(C(=O)c1ccccc1)CC2	0.165%
O=C(N1CCCC1)N1CCCC(c2nnc3n2CCNC3)C1 (stereo not drawn)	9.46% [at 146 µM]
CN1CC(=O)N(c2ccc(Cl)cc2)Cc2c(NC3CCNCC3)ncnc21	-20.7%
O=C1NCc2ccccc2CC12CCN(Cc1ccc(F)cc1O)C2 (stereo not drawn)	-3.81% [at 146 µM]
O=c1n(-c2cccc(Cl)c2)nc2n1CCN([S+](=O)([O-])c1cccs1)C2	-4.57%
CCOCCCNc1ncnc2c1CN(C1CCCNC1)C(=O)CN2C (stereo not drawn)	-10.3%
COc1ccc(N2CC3CCC(C2)N3[S+](C)(=O)[O-])cc1	-3.15% [at 146 µM]
CCCC(=O)N1Cc2ccccc2CC2(CCCN(C)C2)C1 (stereo not drawn)	-26% [at 146 µM]
COc1ccc(-c2cc(C(=O)NC3CCNCC3)c3c(C4CCCN4)noc3n2)cc1 (stereo not drawn)	-6.82%
CN1CCC(C(=O)N2Cc3ccccc3CC3(CCCN(CC4CCNC4)C3)C2)CC1 (stereo not drawn)	-33.8%
O=C(O)c1cccc(-c2ccc(OC(F)(F)F)cc2)c1	0.598% [at 146 µM]
COc1ccc(F)cc1-c1ccccc1C=O	-5.08% [at 146 µM]
CNC(=O)c1cn2c(n1)CN(C(=O)OC)CC2	-1.52% [at 233 µM]
COc1ccc(NC2CN(C(=O)OC(C)(C)C)C2)cc1	-15.5% [at 146 µM]
COc1ccc(-c2cc(C(=O)NC3CC3)c3c(C)nn(-c4ccccc4)c3n2)cc1	-28.5%
NCc1cccc(-c2ccccc2F)c1	18.2% [at 146 µM]
N#Cc1ccc(CN2CCC3(CN[S+](=O)([O-])c4cnccc4O3)C2)cc1 (stereo not drawn)	-8.17%
CN1CC(=O)N(C2CCNCC2)Cc2c1ncnc2N1CCCCC1	-12.3%
O=C(O)c1cccc(-c2ccsc2)c1	7.2% [at 233 µM]

SMILES	activity change, negative = inhibition
NCc1cccc(-c2cncnc2)c1	-18.5% [at 146 µM]
Fc1ccc(CN2CCn3c(nnc3C3CCCNC3)C2)cc1 (stereo not drawn)	-21.6% [at 146 µM]
O=C1c2ccccc2CN1C1CCN(Cc2cccc3ccccc23)CC1	-4.22%
COc1cc(CN2CCC3(Cc4ccccc4CNC3=O)C2)cc(OC)c1 (stereo not drawn)	-3.22%
CCC(=O)N1Cc2ccccc2CC2(CCN(Cc3ccncc3)CC2)C1	-9.79%
COc1cccc(N2C(=O)NC(=NC3CCCC3)C23CCCN(CC2CC2)C3)c1 (stereo not drawn)	-13%
CNC(C)c1c(F)cccc1F (stereo not drawn)	-21.6% [at 233 µM]
CC(C)OCCCNc1ncnc2c1CN(C1CCNC1)C(=O)CN2C (stereo not drawn)	-18%
O=C1NC(=NC2CCCC2)C2(CCN(CC3CCCCC3)CC2)N1c1cc(F)cc(F)c1	-26%
COc1cccc([S+](=O)([O-])N2CCn3c(nn(-c4cccc(Cl)c4)c3=O)C2)c1	-0.101%
Cc1ccc(-c2cccc(C=O)c2)cc1Cl	-27.3% [at 233 µM]
CN1CC(=O)N(C2CCCNC2)Cc2c(NC3CCC3)ncnc21 (stereo not drawn)	-24.9% [at 146 µM]
COc1cccc(N2C(=O)NC(=NC3CCCC3)C23CCN(Cc2ccsc2)C3)c1 (stereo not drawn)	-47.3%
CN1CC(=O)N(C2CCCNCC2)Cc2c1ncnc2N1CCCCC1 (stereo not drawn)	6.11% [at 146 µM]
O=C1NCc2ccccc2CC12CCN(Cc1cccc(F)c1F)C2 (stereo not drawn)	-14.8% [at 146 µM]
COc1ccc(N2CC3CCC(C2)N3C(=O)NC(C)C)cc1	-3.12% [at 146 µM]
CC(C)OCCCNC(=O)c1cc(C2CC2)nc2onc(C3CCCN3)c12 (stereo not drawn)	-5.04%
CCCC(=O)N1Cc2ccccc2CC2(CCN(Cc3ccccc3)CC2)C1	-9.59%
O=C1NCc2ccccc2CC12CCN(Cc1cccc3ccccc13)C2 (stereo not drawn)	-22.1%
